Source: PubChem
HT1080NT lethal: qHTS for induction of synthetic lethality in tumor cells producing 2HG: qHTS for the HT-1080-NT fibrosarcoma cell line. HT-1080-NT fibrosarcoma viability, CellTiter-Glo ATP luminescence, 48 h. Potency, µM (titrated, usually from 46.1 µM), for the others: at the top dose activity, negative = less viability, actives largely listed as cytotoxic. 360,000 compounds, 1.6% hits. AID 686970, 2013;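 further: NT is the 2HG producing partner of a matched IDH1 knockdown line; 0% = DMSO-treated cells and -100% = media-only wells without cells; nearly all actives have a fitted effect of over 55% in size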
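A 48-hour cytotoxicity screen used HT-1080-NT cells plated 2 hours before compound delivery. ATP-based CellTiter-Glo luminescence measured viability, normalized to DMSO and no-cell controls.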
MCF10A rereplic: A quantitative high throughput screen for small molecules that induce DNA re-replication in MCF 10a normal breast cells. MCF 10A DNA re-replication, Hoechst nuclear intensity, 48 h. Potency, µM (highest dose often 46.1 µM), inactives show at the top dose activity, positive = re-replication, actives largely listed as activators. 350,000 compounds, 2.9% hits. AID 624296, 2012; further: % of control where 0% means no effect; nearly all actives have a fitted effect of over 50% in size
KB-V1 MDR tox: qHTS assay for MDR1-selective chemotherapeutics: Primary screen using the drug-selected MDR subline cells KB-V1. KB-V1 MDR cells viability, CellTiter-Glo, 72 h. Potency, µM (highest dose often 46.1 µM), usual class: cytotoxic. 400,000 compounds, 3.4% hits. AID 1347076, 2019; further: on the % scale 0 is the no-effect control and ±100 the full control effect; nearly all actives have a fitted effect of over 60% in size
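Cells of the MDR subline KB-V1 are plated, dosed with compound at multiple concentrations, and incubated 72 h at 37 degrees C; CellTiter-Glo is then added and luminescence read after 10 min.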
KB-3-1 tox: qHTS assay for MDR1-selective chemotherapeutics: Primary screen using the parental adenocarcinoma cell KB-3-1; KB-3-1 viability, CellTiter-Glo ATP luminescence, 72 h; Potency, µM (series often up to 46.1 µM), hits mostly cytotoxic; 400,000 compounds, 1.4% hits; AID 1347075, 2019; further: on the % scale 0 is the no-effect control and ±100 the full control effect; nearly all actives have a fitted effect of over 60% in size
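Viability of parental KB-3-1 cells, measured by CellTiter-Glo luminescence, followed a 72 h incubation at 37 °C with pinned compounds in phenol-red-free DMEM containing 10% FBS.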
SW480 rereplic: A quantitative high throughput screen for small molecules that induce DNA re-replication in SW480 colon adenocarcinoma cells; SW480 DNA re-replication, Hoechst DNA content imaging, 48 h; Potency, µM (doses to about 46.1 µM), for the others: top-dose re-replication activation, hits mostly activators; 340,000 compounds, 1.8% hits; AID 624297, 2012; further: % of control where 0% means no effect; nearly all actives have a fitted effect of over 55% in size
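SW480 cells exposed to compounds for 48 hr at 37 C, 5% CO2, then Hoechst-stained 40 min. Nuclear DNA content imaged by fluorescence scanning (405 nm excitation, 500-530 nm emission); re-replication scored as increased high-intensity nuclei.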
HT1080 IDH1KD tx: qHTS for induction of synthetic lethality in tumor cells producing 2HG: qHTS for the HT-1080-IDH1KD cell line; Potency, µM (series often up to 46.1 µM), inactives show at the top dose activity, negative = toxicity, usual class: cytotoxic; HT-1080 IDH1 knockdown viability, ATP luminescence, 48 h; 360,000 compounds, 2% hits;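 further: 0% = DMSO wells and -100% = cell-free medium wells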
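Assay cells: HT-1080 with IDH1 knockdown, 750 per well, RPMI/5% FBS. Exposure: 48 h at 37 °C following 2 h pre-incubation. Read: CellTiter-Glo luminescence; fitted concentration-response, curve class assigned.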
The depositor's hits bear a star; i = inactive; ? = inconclusive; · = not tested or not shown; ! = not active in a repeat; [ ] = another dose, or the depositor's remark. Rows were chosen to be rich in hits. Some 7.9% of all compounds tested hit in one or more screens of this group. The call rests on the fitted dose curve; in most records, active means well fitted curve in the direction sought with a large enough effect; inconclusive means small, poorly fitted or top-dose-only effect, or another doubt; inactive means no such curve, though single readings can be large; an effect the other way counts as inactive or inconclusive. Potency means the concentration at half of the fitted maximal effect.

SMILES | HT1080NT lethal | MCF10A rereplic | KB-V1 MDR tox | KB-3-1 tox | SW480 rereplic | HT1080 IDH1KD tx
CSc1cc(-c2ccc(Cl)cc2)c(C(=O)NN)s1 | ? | ? | 8.2µM* | ? | ? | ?
CC1(C(=O)NS(=O)(=O)Cc2ccccc2C(F)(F)F)CCN1C(=O)C/C=C/c1ccccc1 (stereo not given) | 9% | · | i | i | · | 2%
CCOC(=O)CNC(c1ccccc1)c1cc(Br)ccc1NC(=O)OCC (stereo not given) | 4% | 19% | i | i | 3% | 1%
Cc1nn2c(NCCCN3CCOCC3)c3c(nc2c1-c1ccccc1)CCC3 | -10% | 25% | ? | i | -5% | -3%
CNC(=S)NNC(=O)CCn1nc(C)c(Br)c1C | 11µM* | -2% | i | i | ? | 16µM*
COc1ccc(-c2oc3cc(O)c(OC)c(O)c3c(=O)c2OC)cc1 | ? | 5.2µM* | ? | ? | ? | 21µM*
CC(C)(C)c1ccc(CC(=O)N2CCC2(C)C(=O)Nc2cccc3c2CCCC3)cc1 (stereo not given) | ? | · | i | i | · | ?
Cc1ccc(C(=O)c2cnc3ccccc3c2-c2ccccc2)cc1 | -11% | ? | 16µM* | i | 18% | -18%
O=C(C(Cl)Cl)N1c2ccccc2OCC1c1ccccc1 (stereo not given) | -10% | ? | ? | 18µM* | -1% | -19%
COc1ccc(CNC(=O)CN(c2cc(C(F)(F)F)ccc2Cl)S(C)(=O)=O)cc1 | · | · | i | i | · | ·
CCCN1C(=O)/C(=C/c2ccc(C)o2)SC1=Nc1ccc(OCC)cc1 | 13% | -4% | i | i | -5% | 8%
CCn1c2ccccc2c2cc(/C=N/NC(=O)c3ccc(O)cc3)ccc21 | ? | ? | 21µM* | ? | ? | ?
Cc1onc(-c2c(F)cccc2Cl)c1C(=O)Nc1cccc(Cn2cccn2)c1 | 8% | -8% | 21µM* | i | 4% | 7%
N=c1c(C(=O)NC2CCCCC2)cc2c(=O)n3ccccc3nc2n1Cc1ccccc1 | -2% | 2.6µM* | i | i | 9.2µM* | 1%
Cc1ccc(C(=O)c2cc([N+](=O)[O-])ccc2N2CC(C)OC(C)C2)cc1 (stereo not given) | 18µM* | 22% | ? | i | 12µM* | ?
O=C(Nc1ccc(Cl)cc1)C1CCCCN1S(=O)(=O)c1ccccc1 (stereo not given) | ? | ? | 3.7µM* | 23µM* | ? | ?
Cc1c(C)c2cc3c(c(C)c2oc1=O)OCN(CCc1ccccc1)C3 | · | · | ? | i | · | ·
Cc1sc2nc(C3CC3)nc(SCC(=O)N3CCc4ccccc4C3)c2c1C | -1% | ? | 5.8µM* | i | 3% | -6%
COCCN1C(=O)CSCC1(C)C(=O)NCc1ccccc1 (stereo not given) | 45% | · | i | i | · | 0%
COc1cccc(CNC(=O)Cc2ccc(-n3c(=O)[nH]c4ccccc4c3=O)cc2)c1 | ? | ? | ? | 4.1µM* | ? | ?
CCCN(CCC)CCCNC(=O)c1ccc2c(c1)N(CC)C(=O)c1ccccc1S2=O (stereo not given) | -2% | -1% | i | ? | 0% | -19%
COc1ccc(/C=C2\Cc3ccccc3C2=O)cc1OC | 3% | 28% | i | i | 2% | 5%
Cc1sc(NC(=O)c2ccco2)nc1-c1ccc2c(c1)CC(C)N2C(=O)C1CC1 (stereo not given) | 7.9µM* | 5µM* | ? | ? | 6.3µM* | 7.9µM*
Cc1cccc(N(C)C(=O)CCS(=O)(=O)c2ccc3c(c2)oc(=O)n3C)c1 | · | · | i | i | · | ·
COc1ccc(NC(=O)CN2C(=O)C(C)Oc3ccccc32)cc1 (stereo not given) | 3% | 5% | ? | i | 3% | 7%
SMILES | HT1080NT lethal | MCF10A rereplic | KB-V1 MDR tox | KB-3-1 tox | SW480 rereplic | HT1080 IDH1KD tx
COc1cccc(CC(NC(C)=O)C(=O)NC2CCN(c3c(Cc4ccccc4)c(C)nc4ncnn34)CC2)c1 (stereo not given) | 5% | ? | i | ? | 23µM*! | -2%
O=C(Nc1ccccc1Cl)C1CCCN(c2ncnc3c2nc2n3CCCCC2)C1 (stereo not given) | -23% | ? | 7.3µM* | i | 9% | -10%
Cc1ccc(S(=O)(=O)/N=C2\C=C(Nc3cccc(C(=O)O)c3)C(=O)c3ccccc32)cc1 | 23µM* | ? | i | 23µM* | ? | 21µM*
COc1ccc(NC(=O)NCc2c(-n3cccc3)sc3c2CCCC3)c(OC)c1 | · | · | i | i | · | ·
CCc1ccc(/C=N/NC(=O)c2cc(C3CC3)nc3ccc(Br)cc23)s1 | 6.5µM* | 1.6µM* | 4.1µM* | 4.6µM* | 18µM* | 5.8µM*
Nc1c(C(=O)NCCc2ccccc2)sc2nc(N3CCOCC3)c3c(c12)CCCC3 | -20% | 16µM* | i | i | 15µM* | -1%
O=C(NCc1ccccc1)C(=O)NCC(c1cccs1)S(=O)(=O)c1ccccc1 (stereo not given) | · | · | i | i | · | ·
O=C(O)C1C(c2ccccc2)=C1c1ccc(Br)cc1 (stereo not given) | 0% | · | i | i | · | 2%
COc1ccc(OC)c(CCNc2ncnc3onc(-c4ccc(Cl)cc4)c23)c1 | · | · | i | i | · | ·
Cc1nc(-c2ccccc2)sc1CCNC(=O)c1ccco1 | · | · | ? | i | · | ·
CCOc1ccc(/C=N/Nc2cc(N3CCOCC3)ncn2)c(O)c1 | ? | · | i | ? | · | 2.3µM*
CC(C)N1CCc2c(sc(NC(=O)c3cc(-c4cccs4)nc4ccccc34)c2C(N)=O)C1 | ? | 18µM* | i | ? | ? | ?
COc1ccccc1C1CCN(C(=O)c2ccccc2)CC1 | 4% | ? | i | i | -6% | 4%
C[C@H](CO)N1C[C@H](C)[C@@H](CN(C)C(=O)Nc2ccccc2)Oc2c(NS(=O)(=O)c3cn(C)cn3)cccc2C1=O | 3% | ? | i | i | 0% | -6%
O=C(Nc1cc(F)cc(F)c1)Nc1nnc(-c2ccncc2)s1 | · | · | i | i | · | ·
